For assay [1], the target named is Gonadotropin-releasing hormone receptor (Homo sapiens) (UniProt P30968). The assay can be described thus: Human gonadotropin-releasing hormone receptor (GnRHR) small molecule agonists, calcium flux assay in GnRHR-HEK293 cells (AID 1920063). Further: nearly all actives have a fitted effect of over 35% in size. The essentials:
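HEK293 cells stably expressing human GnRHR were plated 18 h at 37 °C, loaded with calcium dye 1 h at 37 °C, then given compound in agonist mode; fluorescence (Ex/Em 480/540) read kinetically for 3 min at 1 s intervals.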

The target in assay [2] is KiSS-1 receptor (Homo sapiens) (UniProt Q969F8). Put plainly: Human kisspeptin (KISS1R) small molecule agonists, calcium flux assay in KISS1R-HEK293 cells (AID 1920064; active means well fitted activation curve with a large enough effect in the repeat runs). The essentials: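 HEK293 cells stably expressing human KISS1R were plated 18 h at 37 °C, loaded with calcium dye for 1 h at 37 °C, then given compound by pin tool. Fluorescence (Ex/Em 480/540) was read kinetically for 3 min.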
(Calcium flux is commonly read through the fluorescence of an indicator in the cells.)

Assay [3] can be described thus: G protein-coupled receptor (GPCR) small molecule agonists, calcium flux assay: HEK293 wild type cell line counter screen (AID 1920065). The essentials:
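Cells were plated and cultured 18 h at 37 C/5% CO2, then loaded with calcium dye for 1 h at 37 C. Compounds in DMSO were pin-transferred in agonist mode, and fluorescence (Ex/Em 480/540) was read kinetically for 3 min at 1 s intervals.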

The nature of assay [4]: p53 small molecule agonists, cell-based qHTS assay with human liver microsomes (AID 1963577). The essentials:
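p53RE-bla cells, 4,000/well, compound added after 5 h, with human liver microsomes 0.5 mg/mL and NADPH 0.5 mg/mL final; 16 h at 37 C, then LiveBLAzer 2 h RT, fluorescence.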

A short description of assay [5]: p53 small molecule agonists, cell-based qHTS assay with rat liver microsomes (AID 1963578). The essentials:
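p53RE-bla cells, 4,000/well, pre-incubated 5 h, then given compounds plus rat liver microsomes (0.5 mg/mL final) and NADPH (0.5 mg/mL final). Incubation 16 h at 37 C; beta-lactamase reporter read by LiveBLAzer fluorescence after 2 h at room temperature.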

Assay [6] in a line: p53 small molecule agonists, cell-based qHTS assay with human liver microsomes: qHTS cell viability counter screen (AID 1963579). Further: nearly all actives have a fitted effect of over 45% in size. The essentials:
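p53RE-bla cells, 4,000/well, dosed 5 hours after plating, with human liver microsomes (0.5 mg/mL final) plus NADPH (0.5 mg/mL final), 16 hours at 37 C. Viability read as CellTiter-Glo luminescence after 30 min at room temperature.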
A general note: In qHTS, concentration-response curves come from the screen itself.

Assay [7] can be described thus: p53 small molecule agonists, cell-based qHTS assay with rat liver microsomes: qHTS cell viability counter screen (AID 1963580). Further: nearly all actives have a fitted effect of over 45% in size. The essentials:
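Viability is assessed in parallel with the p53 reporter read: HCT-116 p53RE-bla cells receive compounds plus rat microsomes and NADPH (0.5 mg/mL final apiece), incubate 16 h at 37 C, and then CellTiter-Glo luminescence is recorded.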

Assay [8] concerns the target 5-hydroxytryptamine receptor 2A (Homo sapiens) (UniProt P28223). Put plainly: 5-hydroxytryptamine receptor 2A (HTR2A) small molecule agonists, cell-based qHTS assay (AID 1963587). Further: nearly all actives have a fitted effect of over 30% in size. The essentials:
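CHO cells stably expressing human HTR2A, plated 18 h, loaded with calcium dye 1 h at 37 C. Agonist mode: compounds added and intracellular calcium fluorescence recorded kinetically for 2 min at 1 sec intervals.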

Assay [9] concerns the target Muscarinic acetylcholine receptor M1 (Homo sapiens) (UniProt P11229). Put plainly: Cholinergic receptor muscarinic 1 (CHRM1) small molecule agonists, cell-based qHTS assay (AID 1963589). Further: nearly all actives have a fitted effect of over 35% in size. The essentials:
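CHO cells stably expressing human CHRM1, seeded 18 h at 37 C/5% CO2, dye-loaded 1 h at 37 C, then given compound in agonist mode; intracellular calcium fluorescence read kinetically at 1 s intervals. Fifteen concentrations, three independent runs.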

The target in assay [10] is Beta-2 adrenergic receptor (Homo sapiens) (UniProt P07550). The assay can be described thus: Adrenergic beta2 receptor (ADRB2) small molecule antagonists, cell-based qHTS assay (AID 1963592). Further: nearly all actives have a fitted effect of over 50% in size. Further: potency means the concentration at half of the fitted maximal effect. The essentials:
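Cells (CHO, stable ADRB2 overexpression) incubated 18-20hr at 37C; compounds added from DMSO; agonist mix (1nM isoproterenol, 100uM IBMX, 25uM Ro-20-1724) added; 0.5hr RT; d2-cAMP and anti-cAMP-cryptate added; 1hr RT; 665/615 nm read.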

The target in assay [11] is D(2) dopamine receptor (Homo sapiens) (UniProt P14416). The assay can be described thus: Dopamine D2 receptor (DRD2) small molecule agonists, cell-based qHTS assay (AID 1963594). Further: nearly all actives have a fitted effect of over 35% in size. The essentials: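 HEK293 cells stably expressing human DRD2, pre-treated with PDE inhibitor Ro20-1724 (0.1 mM final) and compound 10 min at room temperature, then stimulated with NKH477 (200nM […]) for 30 min. cAMP read by HTRF (665/620 nm).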

For assay [12] the target is unchanged. Put plainly: Dopamine D2 receptor (DRD2) small molecule antagonists, cell-based qHTS assay (AID 1963595; active means well fitted inhibition curve with a large enough effect in the signal ratio in the repeat runs, with a control signal flat; the % refers to the signal ratio; further: potency means the concentration at half of the fitted maximal effect). The essentials:
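HTRF cAMP read-out at 665 and 620 nm emission (340 nm excitation). Antagonist mode: compounds were tested against 12 nM quinpirole in DRD2-HEK293 cells, with 200 nM NKH477 raising cAMP and 0.1 mM Ro20-1724 blocking its breakdown.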

Assay [13] can be described thus: p53 small molecule agonists, cell-based qHTS assay: qHTS cell viability counter screen (AID 1963581). Further: nearly all actives have a fitted effect of over 45% in size. The essentials: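 p53RE-bla HCT-116 cells were exposed to compounds for 16 h at 37 C; after the beta-lactamase FRET read in the same wells, CellTiter-Glo was added and luminescence (intracellular ATP) read after 30 min at room temperature.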
Assay [14] can be described thus: p53 small molecule agonists, cell-based qHTS assay (AID 1963582; active means well fitted activation curve with a large enough effect in the signal ratio in the repeat runs, not every such curve was filed as active; the % refers to the signal ratio). The essentials: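 p53RE-bla beta-lactamase reporter cells rested 5 h at 37 C/5% CO2, then received compounds in DMSO by pin transfer and were incubated 16 h at 37 C. LiveBLAzer B/G FRET substrate was loaded for 2 h at room temperature before fluorescence reading.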
Assay [15] concerns the target 5-hydroxytryptamine receptor 2A (Homo sapiens) (UniProt P28223). Put plainly: 5-hydroxytryptamine receptor 2A (HTR2A) small molecule antagonists, cell-based qHTS assay (AID 1963586). Further: nearly all actives have a fitted effect of over 45% in size. Further: potency means the concentration at half of the fitted maximal effect. The essentials:
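Antagonist-mode intracellular calcium assay: DOI (4 nM) added after 5 min compound pre-incubation at room temperature to dye-loaded HTR2A-CHO cells. Fluorescence followed for 3 min, sampled every second.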

In assay [16] the target is Muscarinic acetylcholine receptor M1 (Homo sapiens) (UniProt P11229). The assay can be described thus: Cholinergic receptor muscarinic 1 (CHRM1) small molecule antagonists, cell-based qHTS assay (AID 1963588). Further: nearly all actives have a fitted effect of over 40% in size. Further: potency means the concentration at half of the fitted maximal effect. The essentials:
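CHRM1-CHO calcium-flux assay, antagonist mode. Cells were seeded 18 h, dye-loaded 1 h at 37 C and given compound for 5 min at RT, then acetylcholine was added at 50nM. FDSS fluorescence was read 3 min; 15 concentrations, three runs.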

Assay [17] is described as follows: cAMP Responsive Elements (CRE) small molecule agonists, cell-based qHTS assay (AID 1963590). The essentials:
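CRE-bla HEK 293T cells in DMEM with 10% dialyzed FBS, NEAA, pyruvate and 25 mM HEPES were plated 18 h at 37 C/5% CO2, then exposed to compounds in DMSO for 3 h before LiveBLAzer B/G FRET substrate addition.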

A short description of assay [18]: cAMP Responsive Elements (CRE) small molecule antagonists, cell-based qHTS assay (AID 1963591; active means well fitted inhibition curve with a large enough effect in the signal ratio in the repeat runs, not every such curve was filed as active; the % refers to the signal ratio). The essentials: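 CRE-bla HEK293T cells were plated 18 h at 37 °C/5% CO2, pinned with compound in DMSO, then stimulated with NKH477 at 0.25 uM final for 3 h. LiveBLAzer B/G FRET substrate was added and plates incubated 2 h at room temperature.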
Assay [19] in a line: Nuclear factor erythroid 2-related factor 2/antioxidant responsive element (Nrf2/ARE) small molecule agonists: luciferase reporter gene qHTS assay in human keratinocytes (AID 1919969; further: nearly all actives have a fitted effect of over 35% in size). (In general: Reporter assays use an easily measured gene product as a stand-in for the process of interest.)

Values without a mark were called inactive. Inconclusive results are not listed. The source made the active and inactive calls. Unless noted, the call rests on the fitted dose curve.

Chain of Gonadotropin-releasing hormone receptor (Homo sapiens) (P30968 whole entry, looked up): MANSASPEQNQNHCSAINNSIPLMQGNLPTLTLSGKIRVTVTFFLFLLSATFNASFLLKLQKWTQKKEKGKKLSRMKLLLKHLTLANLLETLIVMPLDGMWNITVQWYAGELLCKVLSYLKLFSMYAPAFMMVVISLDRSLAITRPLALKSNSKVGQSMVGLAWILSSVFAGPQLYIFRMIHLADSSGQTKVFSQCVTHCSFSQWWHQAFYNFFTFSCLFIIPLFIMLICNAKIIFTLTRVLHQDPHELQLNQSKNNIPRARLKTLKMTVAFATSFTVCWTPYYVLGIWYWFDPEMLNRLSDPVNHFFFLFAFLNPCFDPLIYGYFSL
Chain of D(2) dopamine receptor (Homo sapiens) (P14416 whole entry, looked up): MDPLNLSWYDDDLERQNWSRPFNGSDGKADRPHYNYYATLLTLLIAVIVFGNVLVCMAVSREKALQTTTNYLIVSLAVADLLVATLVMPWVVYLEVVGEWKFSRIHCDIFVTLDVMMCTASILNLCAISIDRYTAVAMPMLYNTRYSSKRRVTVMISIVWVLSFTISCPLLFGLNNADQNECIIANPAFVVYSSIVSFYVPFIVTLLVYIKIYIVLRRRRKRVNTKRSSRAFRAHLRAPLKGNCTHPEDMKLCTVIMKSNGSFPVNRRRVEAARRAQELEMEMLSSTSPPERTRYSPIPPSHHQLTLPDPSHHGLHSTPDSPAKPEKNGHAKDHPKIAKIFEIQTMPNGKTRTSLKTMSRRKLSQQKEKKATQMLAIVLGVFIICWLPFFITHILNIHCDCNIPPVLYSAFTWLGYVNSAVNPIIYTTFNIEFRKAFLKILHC
Chain of KiSS-1 receptor (Homo sapiens) (Q969F8 whole entry, looked up): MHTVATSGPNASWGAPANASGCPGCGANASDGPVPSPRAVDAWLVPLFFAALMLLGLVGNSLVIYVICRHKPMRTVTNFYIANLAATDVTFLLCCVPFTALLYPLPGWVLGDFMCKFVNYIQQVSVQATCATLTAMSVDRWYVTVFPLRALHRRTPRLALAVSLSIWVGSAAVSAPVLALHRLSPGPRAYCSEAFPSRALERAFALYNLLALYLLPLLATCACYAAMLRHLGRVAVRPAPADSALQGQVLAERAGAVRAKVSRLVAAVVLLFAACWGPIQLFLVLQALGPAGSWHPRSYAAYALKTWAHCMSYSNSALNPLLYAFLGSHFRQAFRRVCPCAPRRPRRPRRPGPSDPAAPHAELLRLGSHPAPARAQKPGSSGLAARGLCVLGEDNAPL
Chain of 5-hydroxytryptamine receptor 2A (Homo sapiens) (P28223 whole entry, looked up): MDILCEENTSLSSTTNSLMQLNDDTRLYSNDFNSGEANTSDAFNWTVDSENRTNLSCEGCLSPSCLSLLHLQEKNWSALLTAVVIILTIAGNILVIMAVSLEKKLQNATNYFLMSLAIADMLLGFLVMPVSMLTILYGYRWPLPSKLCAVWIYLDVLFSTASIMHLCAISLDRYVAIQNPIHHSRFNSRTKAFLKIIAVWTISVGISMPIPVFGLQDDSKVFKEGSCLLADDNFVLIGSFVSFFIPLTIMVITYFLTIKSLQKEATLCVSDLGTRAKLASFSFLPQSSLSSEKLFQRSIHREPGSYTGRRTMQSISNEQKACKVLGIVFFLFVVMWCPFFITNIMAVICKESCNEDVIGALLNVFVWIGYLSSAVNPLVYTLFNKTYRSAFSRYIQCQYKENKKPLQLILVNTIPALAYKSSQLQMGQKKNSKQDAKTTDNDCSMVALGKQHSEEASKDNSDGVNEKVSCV
Chain of Beta-2 adrenergic receptor (Homo sapiens) (P07550 whole entry, looked up): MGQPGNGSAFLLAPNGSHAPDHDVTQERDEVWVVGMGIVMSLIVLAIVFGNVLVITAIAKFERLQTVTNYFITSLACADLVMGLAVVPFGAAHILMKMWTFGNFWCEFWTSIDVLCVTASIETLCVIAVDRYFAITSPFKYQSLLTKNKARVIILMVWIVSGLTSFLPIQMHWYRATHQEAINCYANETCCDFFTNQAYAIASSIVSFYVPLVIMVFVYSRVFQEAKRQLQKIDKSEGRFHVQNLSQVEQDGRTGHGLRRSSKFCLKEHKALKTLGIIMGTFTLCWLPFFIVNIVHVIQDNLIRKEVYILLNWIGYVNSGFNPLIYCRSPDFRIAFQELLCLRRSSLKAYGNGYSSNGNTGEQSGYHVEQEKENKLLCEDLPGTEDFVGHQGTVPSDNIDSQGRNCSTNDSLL
Chain of Muscarinic acetylcholine receptor M1 (Homo sapiens) (P11229 whole entry, looked up): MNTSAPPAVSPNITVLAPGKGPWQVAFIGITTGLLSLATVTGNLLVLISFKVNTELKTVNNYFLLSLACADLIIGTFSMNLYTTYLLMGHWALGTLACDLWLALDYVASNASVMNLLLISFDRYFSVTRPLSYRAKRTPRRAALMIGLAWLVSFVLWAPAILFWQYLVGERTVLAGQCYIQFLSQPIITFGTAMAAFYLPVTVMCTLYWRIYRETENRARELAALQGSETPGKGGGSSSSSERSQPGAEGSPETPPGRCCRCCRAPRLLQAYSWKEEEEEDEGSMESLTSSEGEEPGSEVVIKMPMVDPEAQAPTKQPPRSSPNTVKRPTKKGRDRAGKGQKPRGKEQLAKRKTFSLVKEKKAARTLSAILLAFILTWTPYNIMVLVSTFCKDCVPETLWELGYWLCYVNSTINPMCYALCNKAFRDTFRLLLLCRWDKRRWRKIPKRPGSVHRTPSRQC

In the case of `CCOC(=O)c1ccccc1C(=C1C=C(Br)C(=O)C(Br)=C1)c1cc(Br)c(O)c(Br)c1`, the Potency entry in [1], in [2], in assay [3], in assay [4], in [5] and in assay [6] was “inactive” each time. The Potency result in [7], in [8], in assay [9], in assay [10], in [11] and in assay [12] was “inactive” throughout.

As to `CCCCCCCCC(CCCCCC)C(=O)O` (stereo not given), the Potency entry in assay [1], in [2], in assay [3], in assay [4], in [5] and in assay [6] was “inactive” in each case. The Potency entry in [13], in assay [14], in [15], in assay [8], in assay [16] and in [9] was “inactive” throughout. Further, the Potency result in assay [17], in assay [18], in [10], in assay [11] and in assay [12] was “inactive” in each case.

For the compound `Cc1cc2c(cc1C(F)(F)F)N(C(=O)Nc1ccc(Oc3cccnc3C)nc1)CC2`, the Potency entry in [1], in assay [2], in assay [3], in assay [4], in assay [5] and in [6] was “inactive” throughout. Moreover, the Potency result in assay [7], in assay [13], in [16] and in assay [9] was “inactive” each time. Besides, the figures for the Potency in assay [10] and in assay [12] were 27.7 µM (active) and 6.2 µM (active), respectively.

On to `CC(=O)Oc1ccc([N+](=O)[O-])cc1CCl`, for which the Potency result in assay [1], in assay [2], in [3], in assay [4], in assay [5] and in assay [6] was “inactive” each time. The Potency result in [7], in assay [13], in assay [14], in [15], in assay [8] and in assay [16] was “inactive” each time. In addition, the Potency result in [9], in assay [17], in assay [18], in assay [11] and in assay [12] was “inactive” each time.

Turning to `CCN(CC)CCCN(c1ccccc1)C1Cc2ccccc2C1`, the Potency entry in assay [19], in assay [5], in assay [6], in [13], in [8] and in assay [9] was “inactive” in each case. Moreover, the Potency entry in assay [12] was “inactive”. In addition, the figures for the Potency in assay [15] and in assay [10] were 11.6 µM (active) and 0.106 µM (active), respectively.

`CC(=O)O[Si](C)(OC(C)=O)OC(C)=O`: the Potency result in assay [1], in assay [2], in assay [3], in assay [4], in assay [5] and in [6] was “inactive” throughout. In addition, the Potency entry in assay [7], in [13], in [14], in assay [15], in [8] and in assay [16] was “inactive” throughout. Besides, the Potency entry in assay [9], in assay [17], in assay [18], in [10], in assay [11] and in assay [12] was “inactive” throughout.

Regarding `CN1CCC[C@@H]1CCO[C@](C)(c1ccccc1)c1ccc(Cl)cc1`, the Potency entry in assay [1], in assay [2], in assay [3], in [4], in assay [5] and in [6] was “inactive” throughout. Also, the Potency result in assay [7], in assay [13], in assay [14] and in assay [11] was “inactive” each time.

For `CN1CCCC(CC2c3ccccc3Sc3ccccc32)C1` (stereo not given), the Potency entry in assay [1], in [2], in [3], in assay [4], in assay [5] and in assay [6] was “inactive” in each case. In addition, the Potency entry in [7], in assay [8] and in assay [9] was “inactive” each time. The Potency in assay [16] was 1.5 nM (active).

Values taken from PubChem BioAssay (Tox21).
